{"source": "PubChem BioAssay AID489017", "about": "(The Scripps Research Institute Molecular Screening Center, 2010)", "test_system": "Imidazoline I2 Central", "assay": "off-target binding and CYP450 inhibition panel, profiling panel, selectivity assay for S1P4 antagonist project, biochemical, Ricerca HitProfilingScreen (AID 489017)", "details": "Ricerca receptor/enzyme binding panel plus CYP450, at 10 µM, hits give high values", "note": "Unmarked numbers belong to inactive results. The rule behind the calls is not given here.", "data": [{"compound": "CCc1cccc(CC)c1NC(=O)c1ccc(-c2cc(Cl)ccc2Cl)o1", "values": [{"measurement": "inhibition", "value": 8, "unit": "%"}]}]}
